Test [1] in a line: qHTS assay to identify small molecule agonists of the peroxisome proliferator-activated receptor delta (PPARd) signaling pathway - cell viability counter screen (AID 743211). Note: nearly all actives have a fitted effect of over 55% in size. In outline:
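In the same wells used for beta-lactamase reporter measurement, cytotoxicity is scored by CellTiter-Glo. HEK293H PPARd-bla cells receive compound for 17 h at 37C following a 5 h settling period.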
(In general: Quantitative high-throughput screening tests each substance at several concentrations.)

In test [2] the target is Peroxisome proliferator-activated receptor delta (Homo sapiens) (UniProt Q03181). Put plainly: qHTS assay to identify small molecule agonists of the peroxisome proliferator-activated receptor delta (PPARd) signaling pathway (AID 743212; calls by dose curve). In outline:
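Read-out: beta-lactamase FRET fluorescence after 2 h room-temperature incubation with LiveBLAzer B/G substrate. Cells were HEK293H carrying a UAS-bla reporter for PPARd, treated at 37 C with DMSO-dissolved compounds.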

Test [3] in a line: qHTS assay to identify small molecule antagonists of the peroxisome proliferator-activated receptor delta (PPARd) signaling pathway - cell viability counter screen (AID 743213). Note: nearly all actives have a fitted effect of over 50% in size. In outline:
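PPARd-bla HEK293H cells were treated with compounds plus agonist L165041 (300 nM final) for 17 h at 37 C. Viability was then read in the same wells by CellTiter-Glo luminescence after 30 min at room temperature.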

Test [4] concerns the target Peroxisome proliferator-activated receptor delta (Homo sapiens) (UniProt Q03181). Put plainly: qHTS assay to identify small molecule antagonists of the peroxisome proliferator-activated receptor delta (PPARd) signaling pathway (AID 743215; active = well fitted inhibition curve with a large enough effect in the signal ratio in the repeat runs, not every such curve was filed as active; the % refers to the signal ratio;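 note: cells stimulated with agonist L165041 at 300 nM final during compound exposure; series mostly up to about 62 µM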). In outline:
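Cells: HEK293H with a UAS-driven beta-lactamase reporter responsive to PPARd. Compounds were co-added with L165041 (300 nM, final) and incubated 17 h at 37 C before a 2 h room-temperature FRET substrate step and fluorescence reading.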

In test [5] the target is Bile acid receptor (Homo sapiens) (UniProt Q96RI1). Put plainly: qHTS assay to identify small molecule antagonists of the farnesoid-X-receptor (FXR) signaling pathway (AID 743217; active = well fitted inhibition curve with a large enough effect in the signal ratio in the repeat runs, not every such curve was filed as active; the % refers to the signal ratio). In outline:
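Cells carrying a UAS-driven beta-lactamase reporter (GeneBLAzer FXR-UAS-bla HEK 293T) were plated and rested 5 h at 37 °C. Compounds in DMSO were added alongside chenodeoxycholic acid agonist at 50 uM final and left 16 h at 37 °C before FRET substrate readout.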

Test [6] in a line: qHTS assay to identify small molecule agonists of the farnesoid-X-receptor (FXR) signaling pathway - cell viability counter screen (AID 743218). Note: nearly all actives have a fitted effect of over 45% in size. Summed up: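 Cells were seeded, left 5 h at 37 C and 5% CO2, then dosed with compound in DMSO for 16 h. After the beta-lactamase FRET read, CellTiter-Glo was added and luminescence measured 30 min later.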
For test [7], the target named is Bile acid receptor (Homo sapiens) (UniProt Q96RI1). In words: qHTS assay to identify small molecule agonists of the farnesoid-X-receptor (FXR) signaling pathway (AID 743220; active = well fitted activation curve with a large enough effect in the signal ratio in the repeat runs, not every such curve was filed as active; the % refers to the signal ratio). In outline:
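FXR-UAS-bla HEK 293T cells carrying a UAS-driven beta-lactamase reporter were plated for 5 h at 37C/5% CO2, then exposed to DMSO-dissolved Tox21 10K compounds for 16 h at 37C. A LiveBLAzer B/G FRET substrate was loaded for 2 h at room temperature before fluorescence reading.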

Test [8] in a line: qHTS assay to identify small molecule antagonists of the farnesoid-X-receptor (FXR) signaling pathway - cell viability counter screen (AID 743221; active = well fitted cell-killing curve with a large enough effect in the repeat runs, not every such curve was filed as active; note: nearly all actives have a fitted effect of over 50% in size). Summed up:
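Here viability was scored by luminescence after CellTiter-Glo addition to wells already read for beta-lactamase. Prior treatment: compound plus CDCA (50 uM final), 16 h, 37 C, HEK 293T FXR-bla cells.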

The target in test [9] is Vitamin D3 receptor (Homo sapiens) (UniProt P11473). Put plainly: qHTS assay to identify small molecule agonists of the vitamin D receptor (VDR) signaling pathway (AID 743222; calls by dose curve). Summed up: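 Cells carrying a VDR-driven beta-lactamase reporter are seeded at 2,000 per well and rested 4 h. Compounds in DMSO are added for 16 h at 37C, and FRET substrate fluorescence is measured after 2 h at room temperature.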

Test [10] has the same target. In words: qHTS assay to identify small molecule antagonists of the vitamin D receptor (VDR) signaling pathway (AID 743223; active = well fitted inhibition curve with a large enough effect in the signal ratio in the repeat runs, not every such curve was filed as active; the % refers to the signal ratio). In outline: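 Inhibition of agonist-driven VDR signalling is scored in VDR-bla cells: 3 nM final 1alpha,25-dihydroxyvitamin D3 plus compound, 16 h at 37C, then beta-lactamase detection by FRET substrate fluorescence after 2 h.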
Test [11] in a line: qHTS assay to identify small molecule agonists of the vitamin D receptor (VDR) signaling pathway - cell viability counter screen (AID 743224). Note: series mostly up to about 63 µM; nearly all actives have a fitted effect of over 50% in size. In outline: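 Cells: VDR-bla, 2,000/well, settled 4 h. Treatment: compounds in DMSO, 16 h, 37C/5% CO2. Readout: CellTiter-Glo luminescence after 30 min RT.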
A short description of test [12]: qHTS assay to identify small molecule antagonists of the vitamin D receptor (VDR) signaling pathway - cell viability counter screen (AID 743225). Note: nearly all actives have a fitted effect of over 50% in size. Summed up: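 Compounds were pinned onto VDR-bla HEK 293T cells together with 1-alpha,25-dihydroxyvitamin D3 at 3 nM final. After 16 h at 37C and 5% CO2 plus the reporter readout, cell viability was measured by CellTiter-Glo luminescence (30 min, room temperature).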

Test [13] is described as follows: qHTS assay to identify small molecule agonists of the NFkB signaling pathway - cell viability counter screen (AID 1159515; calls by dose curve; note: series mostly up to about 61 µM; nearly all actives have a fitted effect of over 55% in size). In outline:
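Cells are seeded (2,000 NFkB-bla ME-180 per well), rested overnight, and dosed with DMSO-dissolved compounds for 5 hr at 37 C. Viability is then read by CellTiter-Glo luminescence after 30 min at room temperature.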

The nature of test [14]: qHTS assay to identify small molecule agonists of the endoplasmic reticulum stress response signaling pathway (AID 1159516; active = well fitted activation curve with a large enough effect in the signal ratio in the repeat runs, not every such curve was filed as active; the % refers to the signal ratio). In outline:
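Cells are seeded at 1,500 per well and incubated overnight. Compounds in DMSO are added for 5 hr at 37 C, then beta-lactamase FRET substrate for 2 hr at room temperature, and fluorescence at 460 and 530 nm is measured.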

Test [15] can be described thus: qHTS assay to identify small molecule agonists of the endoplasmic reticulum stress response signaling pathway - cell viability counter screen (AID 1159517; calls by dose curve). In outline:
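Steps: seed 1,500 ESRE-bla HeLa cells per well; incubate overnight at 37 C, 5% CO2; add compounds in DMSO for 5 hr; run FRET substrate 2 hr RT; add CellTiter-Glo, wait 30 min, read luminescence.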

Test [16] is described as follows: qHTS assay to identify small molecule antagonists of the retinoid-related orphan receptor gamma (ROR-gamma) signaling pathway - cell viability counter screen (AID 1159520). Note: nearly all actives have a fitted effect of over 50% in size. Summed up: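 Tet-on ROR gamma CHO cells were given compounds for 2 hr, then doxycycline hyclate at 1 uM final, and incubated 16 hr at 37 C. Viability was measured as ATP content by CellTiter-Glo luminescence.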

Test [17] concerns the target Nuclear receptor ROR-gamma (Homo sapiens) (UniProt P51449). Put plainly: qHTS assay to identify small molecule antagonists of the retinoid-related orphan receptor gamma (ROR-gamma) signaling pathway (AID 1159521). In outline: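 Test compounds were applied to Tet-on RORγ CHO cells 2 h ahead of doxycycline hyclate (1 uM final). Luciferase reporter activity was quantified by luminescence after 16 h at 37 C and 5% CO2.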

Test [18] is described as follows: qHTS assay to identify small molecule agonists of the AP-1 signaling pathway - cell viability counter screen (AID 1159525; calls by dose curve; note: nearly all actives have a fitted effect of over 55% in size). In outline:
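Same-well cytotoxicity counter screen of the Tox21 10K library in ME-180 cells. The readout is ATP-dependent luminescence after 5 h compound treatment. Data are normalised to DMSO and tetra n-octyl ammonium bromide controls.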

Test [19] in a line: qHTS assay to identify small molecule agonists of the AP-1 signaling pathway (AID 1159526; calls by dose curve).
Test [20] deals with Retinoic acid receptor RXR-alpha (Homo sapiens) (UniProt P19793). In words: qHTS assay to identify small molecule agonists of the RXR signaling pathway (AID 1159527; calls by dose curve; note: nearly all actives have a fitted effect of over 35% in size; note: potency is the fitted concentration of half-maximal effect). Summed up:
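Using 9-cis retinoic acid as the reference agonist, chemicals were tested in HEK 293T cells […] for 16 hr; substrate loading lasted 2 hr at room temperature.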

Values joined by “and” are separate entries in the source; they are usually repeats but may differ in a detail not shown here. Equal entries are not always repeated. Inconclusive results are not listed. Where a structure was tested more than once in an assay, its records may differ in their call. Active and inactive are the calls of the source. Unless noted, calls come from the whole dose curve; as a rule, active = well fitted curve in the direction sought with a large enough effect in the repeat runs; inconclusive = weak or mixed curves; inactive = no such curve, though single readings can be large; an effect the other way counts as inactive or inconclusive.

Chain of Bile acid receptor (Homo sapiens) (Q96RI1 whole entry, looked up): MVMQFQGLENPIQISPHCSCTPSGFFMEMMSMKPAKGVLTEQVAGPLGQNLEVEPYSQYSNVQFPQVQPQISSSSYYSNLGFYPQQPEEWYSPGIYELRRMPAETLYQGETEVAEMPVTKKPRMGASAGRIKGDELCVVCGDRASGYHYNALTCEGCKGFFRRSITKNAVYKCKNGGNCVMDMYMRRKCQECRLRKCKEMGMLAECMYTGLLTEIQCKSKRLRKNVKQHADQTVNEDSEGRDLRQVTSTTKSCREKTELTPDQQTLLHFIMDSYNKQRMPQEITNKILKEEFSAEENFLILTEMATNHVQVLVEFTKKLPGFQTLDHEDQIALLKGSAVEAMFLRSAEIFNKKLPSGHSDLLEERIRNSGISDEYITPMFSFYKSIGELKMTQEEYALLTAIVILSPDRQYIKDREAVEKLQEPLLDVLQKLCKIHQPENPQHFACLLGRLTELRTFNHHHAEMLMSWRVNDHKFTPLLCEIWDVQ
Chain of Retinoic acid receptor RXR-alpha (Homo sapiens) (P19793 whole entry, looked up): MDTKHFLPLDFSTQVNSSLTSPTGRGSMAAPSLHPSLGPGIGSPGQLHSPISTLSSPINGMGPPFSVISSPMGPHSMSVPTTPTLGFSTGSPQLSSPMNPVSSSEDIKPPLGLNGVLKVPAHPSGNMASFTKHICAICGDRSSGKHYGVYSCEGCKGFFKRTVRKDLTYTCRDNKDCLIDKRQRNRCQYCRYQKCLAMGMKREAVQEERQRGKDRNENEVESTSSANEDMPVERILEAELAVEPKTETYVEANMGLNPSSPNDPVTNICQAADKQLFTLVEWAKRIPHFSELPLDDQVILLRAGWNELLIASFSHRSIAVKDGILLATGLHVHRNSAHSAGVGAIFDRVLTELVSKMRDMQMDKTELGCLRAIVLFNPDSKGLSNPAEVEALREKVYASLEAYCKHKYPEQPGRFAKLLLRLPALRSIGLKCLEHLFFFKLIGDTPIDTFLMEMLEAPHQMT
Chain of Vitamin D3 receptor (Homo sapiens) (P11473 whole entry, looked up): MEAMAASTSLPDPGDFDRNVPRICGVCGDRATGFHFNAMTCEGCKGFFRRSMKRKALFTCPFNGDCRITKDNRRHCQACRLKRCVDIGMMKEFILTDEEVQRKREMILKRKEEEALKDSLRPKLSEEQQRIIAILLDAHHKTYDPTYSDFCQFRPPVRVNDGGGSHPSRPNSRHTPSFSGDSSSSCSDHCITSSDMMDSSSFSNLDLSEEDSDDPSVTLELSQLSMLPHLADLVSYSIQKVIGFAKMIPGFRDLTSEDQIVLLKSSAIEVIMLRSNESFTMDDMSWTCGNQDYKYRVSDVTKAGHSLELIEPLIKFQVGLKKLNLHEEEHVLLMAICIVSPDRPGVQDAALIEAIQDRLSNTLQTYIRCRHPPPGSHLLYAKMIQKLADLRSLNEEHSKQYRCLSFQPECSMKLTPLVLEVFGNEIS
Chain of Peroxisome proliferator-activated receptor delta (Homo sapiens) (Q03181 whole entry, looked up): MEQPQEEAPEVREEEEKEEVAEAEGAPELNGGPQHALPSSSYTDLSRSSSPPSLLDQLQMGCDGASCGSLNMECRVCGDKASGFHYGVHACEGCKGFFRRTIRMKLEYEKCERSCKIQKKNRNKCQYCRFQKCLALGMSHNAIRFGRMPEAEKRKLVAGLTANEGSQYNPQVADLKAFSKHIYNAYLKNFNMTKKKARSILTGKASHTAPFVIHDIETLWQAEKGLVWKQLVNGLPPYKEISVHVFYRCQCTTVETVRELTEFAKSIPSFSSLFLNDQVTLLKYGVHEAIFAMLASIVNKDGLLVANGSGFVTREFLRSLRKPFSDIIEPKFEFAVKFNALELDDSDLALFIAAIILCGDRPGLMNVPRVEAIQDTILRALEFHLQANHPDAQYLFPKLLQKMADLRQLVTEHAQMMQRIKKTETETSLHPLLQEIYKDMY

In the case of `O=C1Nc2ccc(Cl)cc2C(c2ccccc2)=NC1O` (stereo not drawn), the Potency result in test [1], in test [2], in test [3], in [4], in test [5] and in [6] was “inactive” each time. Further, the Potency result in test [7], in test [8], in test [10], in [11], in test [12] and in test [13] was “inactive” each time. Also, the Potency result in [14], in [15], in test [16], in test [17], in test [18] and in test [20] was “inactive” in each case. Moreover, the molecule was called inactive in test [9] and in [19].

As to `CCCCCCCCCCCCCl`, the Potency result in test [1], in test [2], in test [3], in [4], in test [8] and in test [10] was “inactive” in each case. In addition, the Potency result in test [11], in test [12], in test [13], in test [14], in [15] and in test [16] was “inactive” throughout. The Potency result in [17], in [18] and in test [20] was “inactive” throughout. Besides, the result in test [9] and in test [19] was inactive.

Regarding `c1ccc(C2CO2)cc1` (stereo not drawn), the Potency result in [1], in test [2], in test [3], in [4], in [6] and in test [8] was “inactive” in each case. For the same molecule, the Potency result in [10], in test [11], in test [12], in test [13], in [14] and in test [15] was “inactive” each time. Also, the Potency result in test [16], in [17] and in test [18] was “inactive” each time. Further, the outcome in [9] and in test [19] was inactive. Moreover, the Potency entry in test [20] is “inactive and 17.4 µM (active)”.

Take `C[N+](C)(C)CC(=O)O`: the Potency entry in test [1], in test [2], in test [3], in test [4], in [8] and in test [11] was “inactive” throughout. In addition, the Potency entry in [12], in [13], in test [14], in test [15], in test [16] and in [17] was “inactive” throughout. Besides, the Potency entry in test [18] and in test [20] was “inactive” each time. The molecule was called inactive in test [19].

Take `CC(C)(C#N)N=NC(C)(C)C#N`: the Potency entry in [1], in test [2], in [3], in [4], in [8] and in test [10] was “inactive” in each case. Besides, the Potency entry in test [11], in [12], in test [13], in [14], in [15] and in test [16] was “inactive” each time. Further, the Potency entry in test [17], in test [18] and in test [20] was “inactive” each time. Besides, the call in test [9] and in [19] was inactive.

For `CCC1(c2ccc(N)cc2)CCC(=O)NC1=O` (stereo not drawn), the Potency result in test [1], in [3], in test [5], in test [6], in test [7] and in [8] was “inactive” in each case. Further, the Potency entry in test [10], in [11], in [12], in test [13], in test [14] and in test [15] was “inactive” throughout. The Potency entry in [16], in [17], in [18] and in test [20] was “inactive” throughout. The call in test [9] and in test [19] was inactive.

In the case of `Cc1cc(Cl)ccc1N=CN(C)C`, the Potency entry in test [1], in test [2], in test [3], in test [4], in [6] and in test [8] was “inactive” in each case. Also, the Potency entry in [10], in test [11], in [12], in test [13], in [14] and in [15] was “inactive” in each case. Also, the Potency result in test [16], in test [17], in [18] and in test [20] was “inactive” each time. Besides, the molecule was called inactive in test [9] and in test [19].

(Values after PubChem BioAssay (Tox21).)
